A collection of fitness landscapes (doi:10.1126/science.1257360)
Over roughly 140,000 sequences, “enrichment ratio after two sorts for PhoP signalling” has its median near 0; the highest 2% begin near 11. For the sample, the highest values were picked, then their nearest neighbours and some sequences at random.

B1: PhoQ; a variant is named by its letters at X, in order, P23837 (parent)
chain: MKKLLRLFFPLSLRVRFLLATAAVVLVLSLAYGMVALIGYSVSFDKTTFRLLRGESNLFYTLAKWENNKLHVELPENIDKQSPTMTLIYDENGQLLWAQRDVPWLMKMIQPDWLKSNGFHEIEADVNDTSLLLSGDHSIQQQLQEVREDDDDAEMTHSVAVNVYPATSRMPKLTIVVVDTIPVELKSSYMVWSWFIYVLSANLLLVIPLLWVAAWWSLRPIEALAKEVRELEEHNRELLNPATTRELTSLVRNLNRLLKSERERYDKYRTTLTDLTHSLKTPLXXLQXXLRSLRSEKMSVSDAEPVMLEQISRISQQIGYYLHRASMRGGTLLSRELHPVAPLLDNLTSALNKVYQRKGVNISLDISPEISFVGEQNDFVEVMGNVLDNACKYCLEFVEISARQTDEHLYIVVEDDGPGIPLSKREVIFDRGQRVDTLRPGQGVGLAVAREITEQYEGKIVAGESMLGGARMEVIFGRQHSAPKDE

Variants of: B1
Assay: enrichment ratio after two sorts for PhoP signalling (ratio (wild type AVST 3.29)); higher = more functional
Conditions: with PhoP (E. coli)

Row | Variant | enrichment ratio
1 | EGFI | ≤ 0.25
2 | EGVD | ≤ 0.25
3 | QFHL | ≤ 0.25
4 | WTPV | ≤ 0.25
5 | FCGM | ≤ 0.25
6 | WFML | ≤ 0.25
7 | GWCM | ≤ 0.25
8 | QTWG | ≤ 0.25
9 | AMYD | ≤ 0.25
10 | AIGH | 2.15
11 | AMGD | 11.5
12 | AKTI | 23.6
13 | AMTH | 0.411
14 | KKTI | ≤ 0.25
15 | AITC | 19
16 | AKTD | ≤ 0.25
17 | AIFC | ≤ 0.25
18 | KKTC | ≤ 0.25
19 | AMTD | ≤ 0.25
20 | AMGH | 51
21 | DKAP | ≤ 0.25
22 | KDMR | ≤ 0.25
23 | TRNK | ≤ 0.25
24 | HVKY | ≤ 0.25

Row | Variant | enrichment ratio
25 | PFRW | ≤ 0.25
26 | KMGT | ≤ 0.25
27 | QKFN | ≤ 0.25
28 | RPYD | ≤ 0.25
29 | AMWM | ≤ 0.25
30 | AMVQ | 13.1
31 | AITI | 10.7
32 | NMVQ | ≤ 0.25
33 | NMTI | ≤ 0.25
34 | AMTI | 11.6
35 | AMIM | 29.3
36 | AKTC | 30.2
37 | AKTK | ≤ 0.25
38 | AMVA | ≤ 0.25
39 | AKFC | ≤ 0.25
40 | AMPM | ≤ 0.25
41 | DMSC | ≤ 0.25
42 | KPPG | ≤ 0.25
43 | MFQM | ≤ 0.25
44 | IEMM | ≤ 0.25
45 | MKCV | ≤ 0.25
46 | WYPM | ≤ 0.25
47 | IISF | ≤ 0.25
48 | KMPW | ≤ 0.25

Row | Variant | enrichment ratio
49 | LYRY | ≤ 0.25
50 | PGVK | ≤ 0.25
51 | AMNK | ≤ 0.25
52 | NMAQ | ≤ 0.25
53 | AHGQ | ≤ 0.25
54 | AMGQ | 13.7
55 | AMFC | ≤ 0.25
56 | AMTC | 20.7
57 | NMGQ | ≤ 0.25
58 | AMAQ | 12.1
59 | AKAQ | 7.28
60 | HQSV | ≤ 0.25
61 | LFRC | ≤ 0.25
62 | PWKY | ≤ 0.25
63 | DPKV | ≤ 0.25
64 | TIQF | 9.01
65 | SAIN | 11.8
66 | EQIN | ≤ 0.25
67 | NAIN | ≤ 0.25
68 | TGIN | ≤ 0.25
69 | SRIN | ≤ 0.25
70 | SGIN | 11.4
71 | KAIN | ≤ 0.25
72 | SQIN | 12.8

Row | Variant | enrichment ratio
73 | SCIN | 0.637
74 | VAML | 7.99
75 | KNIR | ≤ 0.25
76 | SWRM | ≤ 0.25
77 | TMWP | ≤ 0.25
78 | SLWP | ≤ 0.25
79 | DKCH | ≤ 0.25
80 | VWNG | ≤ 0.25
81 | AGSY | 14.7
82 | TGSY | 15.9
83 | AHSY | ≤ 0.25
84 | RGSY | ≤ 0.25
85 | GGSY | ≤ 0.25
86 | AKSY | 2.91
87 | AISY | 5.51
88 | AQSY | 12.7
89 | ADSY | ≤ 0.25
90 | DTDV | ≤ 0.25
91 | WMKH | ≤ 0.25
92 | MNKP | ≤ 0.25
93 | RIYR | ≤ 0.25
94 | FFTK | ≤ 0.25
95 | WFGI | ≤ 0.25
96 | HTNW | ≤ 0.25

Row | Variant | enrichment ratio
97 | KLTI | ≤ 0.25
98 | KAGV | ≤ 0.25
99 | KSGV | ≤ 0.25
100 | MRHV | ≤ 0.25
101 | MSHF | 2.07
102 | MSHV | 17.4
103 | MSGV | 13.8
104 | SEQA | ≤ 0.25
105 | GVVG | ≤ 0.25
106 | LEYW | ≤ 0.25
107 | RSAR | ≤ 0.25
108 | EASM | ≤ 0.25
109 | FALQ | 7.48
110 | FPLQ | ≤ 0.25
111 | FILQ | 11.5
112 | MPLQ | ≤ 0.25
113 | FITA | ≤ 0.25
114 | MALQ | 13.1
115 | FIMQ | ≤ 0.25
116 | WILQ | ≤ 0.25
117 | FDLQ | ≤ 0.25
118 | FQLQ | 17.7
119 | TSLQ | 16.4
120 | NSLQ | 0.291

Row | Variant | enrichment ratio
121 | TPCV | ≤ 0.25
122 | HIPN | ≤ 0.25
123 | WRHY | ≤ 0.25
124 | GDYV | ≤ 0.25
125 | LQVN | ≤ 0.25
126 | DQMY | ≤ 0.25
127 | VHFI | ≤ 0.25
128 | FDRQ | ≤ 0.25
129 | LRHY | ≤ 0.25
130 | KSLQ | ≤ 0.25
131 | FSLQ | 11.8
132 | FCLQ | 6.86
133 | LNSK | ≤ 0.25
134 | TCCM | 20
135 | QECM | ≤ 0.25
136 | TCWM | ≤ 0.25
137 | TCNM | 1.24
138 | TCIM | 0.447
139 | TCYM | 12.1
140 | TCYN | 3.25
141 | TCGM | 15.3
142 | FCTM | ≤ 0.25
143 | TCTM | 21.1
144 | TCYA | 1.75

Row | Variant | enrichment ratio
145 | VECM | 0.698
146 | IMKY | ≤ 0.25
147 | VMEY | ≤ 0.25
148 | TYKQ | ≤ 0.25
149 | IGCI | ≤ 0.25
150 | THAC | 6.19
151 | SQFC | ≤ 0.25
152 | WRVD | ≤ 0.25
153 | ISHC | ≤ 0.25
154 | YTMN | ≤ 0.25
155 | EMDR | ≤ 0.25
156 | DSWL | ≤ 0.25
157 | RECW | ≤ 0.25
158 | FMGG | ≤ 0.25
159 | EQVK | ≤ 0.25
160 | VECK | ≤ 0.25
161 | TCKQ | ≤ 0.25
162 | VECQ | 8.23
163 | TCCQ | 12.5
164 | TCCI | 7.17
165 | TCCK | 21.6
166 | TDEN | ≤ 0.25
167 | QTMG | ≤ 0.25
168 | DPLR | ≤ 0.25

Row | Variant | enrichment ratio
169 | SCTS | 14.9
170 | SCTD | ≤ 0.25
171 | SCTK | 7.2
172 | SCTC | 7.94
173 | SCTH | 9.21
174 | SCTA | 12.7
175 | LRRQ | ≤ 0.25
176 | NIGG | ≤ 0.25
177 | LVAY | ≤ 0.25
178 | HFFS | ≤ 0.25
179 | PHFW | ≤ 0.25
180 | STAF | 7.65
181 | SRAF | ≤ 0.25
182 | MKAF | ≤ 0.25
183 | MSAF | 3.4
184 | SCAF | 16.3
185 | WIAF | ≤ 0.25
186 | MAAF | ≤ 0.25
187 | MCAF | 32.1
188 | KCAF | ≤ 0.25
189 | KMAF | ≤ 0.25
190 | MIAF | 14
191 | MMAF | 13
192 | LHIP | ≤ 0.25

Row | Variant | enrichment ratio
193 | RPYE | ≤ 0.25
194 | AWSD | ≤ 0.25
195 | WEIC | ≤ 0.25
196 | FTRG | ≤ 0.25
197 | AQMD | ≤ 0.25
198 | LIFC | ≤ 0.25
199 | PKNW | ≤ 0.25
200 | FRIG | ≤ 0.25
201 | LEYC | 4.32
202 | WRGG | ≤ 0.25
203 | TYCA | 12.1
204 | TYMG | 14.3
205 | TYHG | ≤ 0.25
206 | TYVG | 0.756
207 | TYCE | ≤ 0.25
208 | TYCI | ≤ 0.25
209 | FWCS | 1.37
210 | HQAE | ≤ 0.25
211 | APEP | ≤ 0.25
212 | AHCL | 9.7
213 | ACCY | 19.6
214 | KCCC | ≤ 0.25
215 | ACCK | 12.8
216 | ACCI | 26.9

Row | Variant | enrichment ratio
217 | ACCS | 2.23
218 | ACCC | 34.1
219 | ACFH | ≤ 0.25
220 | ACCA | 7.21
221 | VCCY | ≤ 0.25
222 | KCCY | ≤ 0.25
223 | YDTQ | ≤ 0.25
224 | GRPL | ≤ 0.25
225 | KEDR | ≤ 0.25
226 | FEMC | 10.8
227 | IQYT | ≤ 0.25
228 | DHLG | ≤ 0.25
229 | NLYQ | ≤ 0.25
230 | MPYA | ≤ 0.25
231 | ACNK | ≤ 0.25
232 | ACCV | 8.87
233 | ACCG | 25.4
234 | ACCM | 14.9
235 | ACCE | ≤ 0.25
236 | PCQA | ≤ 0.25
237 | HATN | ≤ 0.25
238 | NYIP | ≤ 0.25
239 | TACF | 18.8
240 | NACL | 4.16

Row | Variant | enrichment ratio
241 | TACL | 11.4
242 | TACS | 14.1
243 | TAMD | 6.3
244 | KACL | ≤ 0.25
245 | TACA | 8.47
246 | TACE | ≤ 0.25
247 | KACF | ≤ 0.25
248 | TACI | 22.6
249 | NACF | ≤ 0.25
250 | TAAI | 7.96
251 | WKNR | ≤ 0.25
252 | VKRR | ≤ 0.25
253 | DLFL | ≤ 0.25
254 | DTVY | ≤ 0.25
255 | GNTN | ≤ 0.25
256 | FYCC | ≤ 0.25
257 | AHHD | ≤ 0.25
258 | RGHL | 0.34
259 | VRKH | ≤ 0.25
260 | TACC | 13.6
261 | TADH | 4.03
262 | NACR | ≤ 0.25
263 | TACQ | 15
264 | YACQ | ≤ 0.25

Row | Variant | enrichment ratio
265 | KACC | ≤ 0.25
266 | TAQP | ≤ 0.25
267 | TACR | 14.8
268 | TAKR | ≤ 0.25
269 | WVLV | ≤ 0.25
270 | EKCV | ≤ 0.25
271 | QQYK | ≤ 0.25
272 | RYKI | ≤ 0.25
273 | WKHA | ≤ 0.25
274 | HFSC | ≤ 0.25
275 | VSFV | 0.649
276 | WDSR | ≤ 0.25
277 | AICD | 5.13
278 | NQCD | ≤ 0.25
279 | WLCD | ≤ 0.25
280 | ANCD | 0.285
281 | TQCD | 29.3
282 | TKCD | 21.6
283 | AQCD | 42.7
284 | SLCD | 17.9
285 | AKCD | 0.285
286 | KKCD | ≤ 0.25
287 | IQCD | ≤ 0.25
288 | PLCD | ≤ 0.25

Row | Variant | enrichment ratio
289 | FDEE | ≤ 0.25
290 | LLLK | ≤ 0.25
291 | IWDM | ≤ 0.25
292 | WDSH | ≤ 0.25
293 | HNFP | ≤ 0.25
294 | PDHT | ≤ 0.25
295 | MHPL | ≤ 0.25
296 | KHNC | ≤ 0.25
297 | AWVP | ≤ 0.25
298 | NDNL | ≤ 0.25
299 | KCCD | ≤ 0.25
300 | SPCD | ≤ 0.25
301 | KYCD | ≤ 0.25
302 | FQCD | ≤ 0.25
303 | STCD | 6.22
304 | SCCD | 16.2
305 | SNCD | 16.4
306 | VCCD | ≤ 0.25
307 | SQCD | 11.4
